According to PubChem BioAssay (NCI):
Where “and” joins values, the source holds several entries; their conditions need not be identical. Identical values can stand only once. This is part of a sample that, as a whole, favours compounds with a hit. Of some 83,000 tested, about 20% had one in any assay.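 Treatment: one concentration, 48 hours, 96-well format. Scoring: percent growth, with anything below 10 considered active.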

Columns and labels:
Test in all cases: NCI-60 one-dose screen, 48 h (100 = growth as untreated, 0 = no growth, -100 = all killed)
Details in all cases: 10 µM unless noted
NCI-H23 lung = system: NCI-H23 lung
NCI-H226 lung = system: NCI-H226 lung
NCI-H322M lung = system: NCI-H322M lung
HOP-62 NSCLC = system: HOP-62 NSCLC
NCI-H460 lung = system: NCI-H460 lung
HOP-92 NSCLC = system: HOP-92 NSCLC
NCI-H522 lung = system: NCI-H522 lung
A549/ATCC NSCLC = system: A549/ATCC NSCLC
786-0 renal = system: 786-0 renal
COLO 205 colon = system: COLO 205 colon
DU-145 prostate = system: DU-145 prostate
K-562 leukemia = system: K-562 leukemia
MALME-3M melanoma = system: MALME-3M melanoma
MDA-MB-231 breast = system: MDA-MB-231 breast
RXF 393 renal = system: RXF 393 renal
SF-268 CNS = system: SF-268 CNS
SF-295 CNS = system: SF-295 CNS
SF-539 CNS = system: SF-539 CNS
UACC-257 melanoma = system: UACC-257 melanoma
M14 melanoma = system: M14 melanoma

Measured: growth

O=C(OCc1ccccc1)c1ccccc1
inactive: NCI-H23 lung 107% and 90.2% | NCI-H226 lung 97.9% and 93.9% | NCI-H322M lung 115% and 106% | HOP-62 NSCLC 94.9% and 90.5% | NCI-H460 lung 109% and 108% | HOP-92 NSCLC 89.6% | NCI-H522 lung 111% and 79.6% | A549/ATCC NSCLC 95.3% and 86.6% | 786-0 renal 95.1% and 96.5% | COLO 205 colon 101% | DU-145 prostate 118% and 101% | K-562 leukemia 104% | MALME-3M melanoma 109% and 102% | MDA-MB-231 breast 88.2% and 102% | RXF 393 renal 91.4% | SF-268 CNS 114% and 99.1% | SF-295 CNS 108% and 103% | SF-539 CNS 107% and 94.9% | UACC-257 melanoma 95.6% and 85% | M14 melanoma 104% and 91%

CCNCc1ccccc1
inactive: NCI-H23 lung 91.4% | NCI-H226 lung 100% | NCI-H322M lung 100% | HOP-62 NSCLC 102% | NCI-H460 lung 109% | HOP-92 NSCLC 113% | NCI-H522 lung 102% | A549/ATCC NSCLC 102% | 786-0 renal 103% | COLO 205 colon 107% | DU-145 prostate 104% | K-562 leukemia 96.3% | MALME-3M melanoma 101% | MDA-MB-231 breast 110% | RXF 393 renal 118% | SF-268 CNS 104% | SF-295 CNS 105% | SF-539 CNS 102% | UACC-257 melanoma 102% | M14 melanoma 109%

Nc1nc(-c2ccccn2)cc(-c2cc(-c3ccccn3)nc(N)n2)n1
inactive: NCI-H23 lung 103% | NCI-H226 lung 96.1% | NCI-H322M lung 94.3% | HOP-62 NSCLC 119% | NCI-H460 lung 134% | HOP-92 NSCLC 103% | NCI-H522 lung 107% | A549/ATCC NSCLC 117% | 786-0 renal 112% | COLO 205 colon 118% | DU-145 prostate 119% | K-562 leukemia 114% | MALME-3M melanoma 109% | MDA-MB-231 breast 102% | RXF 393 renal 105% | SF-268 CNS 106% | SF-295 CNS 102% | SF-539 CNS 103% | UACC-257 melanoma 112% | M14 melanoma 100%

OCCSc1ccc(Cl)cc1
inactive: NCI-H23 lung 112% and 102% | NCI-H226 lung 116% and 99.3% | NCI-H322M lung 114% and 96% | HOP-62 NSCLC 108% and 76.1% | NCI-H460 lung 108% and 107% | HOP-92 NSCLC 101% and 97.7% | NCI-H522 lung 101% and 76.5% | A549/ATCC NSCLC 104% and 97% | 786-0 renal 108% and 95.7% | COLO 205 colon 117% and 104% | DU-145 prostate 125% and 107% | K-562 leukemia 112% and 136% | MALME-3M melanoma 117% and 83.8% | MDA-MB-231 breast 115% and 99.5% | RXF 393 renal 114% and 108% | SF-268 CNS 124% and 101% | SF-295 CNS 94.9% and 101% | SF-539 CNS 108% and 91.7% | UACC-257 melanoma 114% and 97.2% | M14 melanoma 107% and 94.2%

C(=N\OCCc1ccccc1)/c1ccccn1
inactive: NCI-H23 lung 109% | NCI-H226 lung 121% and 108% | NCI-H322M lung 138% and 105% | HOP-62 NSCLC 127% | NCI-H460 lung 103% and 111% | HOP-92 NSCLC 103% | NCI-H522 lung 112% and 102% | A549/ATCC NSCLC 102% and 101% | 786-0 renal 96.7% and 97.1% | COLO 205 colon 135% and 115% | DU-145 prostate 111% and 106% | K-562 leukemia 115% | MALME-3M melanoma 153% and 95.9% | MDA-MB-231 breast 124% and 112% | RXF 393 renal 116% and 119% | SF-268 CNS 107% and 105% | SF-295 CNS 96.6% | SF-539 CNS 104% and 93.6% | UACC-257 melanoma 109% and 104% | M14 melanoma 115% and 117%
